# Hits are enriched below; roughly 3.2% of the tested compounds scored in any of these assays.
# Bim-Mcl-1 = human Bim-Mcl-1 interaction inhibition | Q07820 | Bead-based flow cytometry, Bim peptide-Mcl-1 binding | inhibition, % at 10 µM | 190,000 compounds, 0.1% hits | AID 1009; in the data active means inhibition above about 40%;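 further: 0% = no compound tracer wells and 100% = peptide blocker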
# Target sequence (Q07820 whole entry, looked up): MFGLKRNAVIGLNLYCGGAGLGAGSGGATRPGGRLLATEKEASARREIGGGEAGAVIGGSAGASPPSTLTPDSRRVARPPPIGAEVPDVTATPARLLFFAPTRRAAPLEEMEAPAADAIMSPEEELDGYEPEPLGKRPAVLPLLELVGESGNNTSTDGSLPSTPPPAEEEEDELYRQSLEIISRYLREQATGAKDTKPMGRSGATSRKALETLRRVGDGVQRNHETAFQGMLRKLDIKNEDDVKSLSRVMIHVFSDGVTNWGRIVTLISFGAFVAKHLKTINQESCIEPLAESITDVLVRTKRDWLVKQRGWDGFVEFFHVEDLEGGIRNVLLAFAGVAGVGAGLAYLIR
# 14-3-3 Bad inh = disrupts binding of bovine 14-3-3 zeta to phospho-Bad peptide; TR-FRET 14-3-3zeta/Dy647-pBad peptide displacement, 1 h; 220,000 compounds, 0.71% hits; P63103; inhibition, % at 21.7 µM;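 active means inhibition above about 70%, limit read from the data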;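 further: 0% = full 14-3-3 plus peptide FRET controls and 100% = background without 14-3-3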
# Target sequence (P63103 whole entry, looked up): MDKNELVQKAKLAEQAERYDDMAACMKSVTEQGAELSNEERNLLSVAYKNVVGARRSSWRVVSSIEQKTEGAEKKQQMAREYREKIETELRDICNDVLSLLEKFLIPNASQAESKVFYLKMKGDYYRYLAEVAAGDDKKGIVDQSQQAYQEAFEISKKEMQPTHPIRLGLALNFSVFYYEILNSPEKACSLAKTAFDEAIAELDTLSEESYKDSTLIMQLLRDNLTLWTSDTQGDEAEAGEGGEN
# Mcl1-Noxa inh = disrupts binding of human Mcl-1 to Noxa peptide | Q07820 | TR-FRET Mcl-1/Noxa peptide binding, 2 h | inhibition, % at 21.7 µM | 220,000 compounds, 1.5% hits | AID 1022;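 active means compounds that cut the protein-peptide binding signal by more than 50% relative to plate controls in a single-dose test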;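 further: His-tagged Mcl-1 with rhodamine Noxa BH3 peptide and terbium anti-His antibody; 0% = Mcl-1 plus Noxa peptide wells and 100% = peptide-only wells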
# Mcl1 Bid PPI = Mcl-1/Bid interaction inhibition. 220,000 compounds, 0.97% hits. TR-FRET Mcl-1/Bid-Dy647 peptide binding, 1536-well. inhibition, % at 21.7 µM. AID 1021. Q07820;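 active means compounds that cut the binding signal by more than half at the single screening dose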;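 further: His-tagged Mcl-1 with europium anti-His antibody binding Bid BH3 peptide; 0% = Mcl-1 plus peptide wells and 100% = peptide-only wells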
# NCF1 inh = p47phox (human) inhibition | 220,000 compounds, 0.53% hits | P14598 | inhibition, % at 24.7 µM | p47phox/p22phox peptide binding, fluorescence polarization, 2 h;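 active means inhibition above about 30%, limit read from the data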;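 further: 0% = p47phox with labelled peptide and 100% = labelled peptide alone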
# Active calls of the source: *; . = no result given; [ ] = remark or other dose.
SMILES,Bim-Mcl-1,14-3-3 Bad inh,Mcl1-Noxa inh,Mcl1 Bid PPI,NCF1 inh
CC(NC(N)=O)C(=O)Nc1ccc(Cl)c(S(=O)(=O)Nc2ccc(Br)cc2)c1 (centres undefined),-1,-1,57*,-4,-2
O=C(CN1CCN(c2ccccc2)CC1)NC(=O)NCc1ccco1,-1,-5,16,-15,-18
CC(C)C(NC(=O)c1ccc(F)cc1)C(=O)NCC1CCCO1 (centres undefined),.,1,0,-16,-9
CCSc1ncc(/C=N/Nc2ccccc2)n1C,-1,-4,15,7,-10
CC(C)c1ccccc1NC(=S)NCc1ccccc1F,-3,-4,8,-51,-5
Cc1c([N+](=O)[O-])c(C(=O)Nc2ccc3c(c2)OCCO3)nn1C,0,40,0,73*,-2
Cc1ncc(CO)c(/C=N/NC(=S)Nc2cccc(Cl)c2)c1O,-2,-10,15,-74,-9
CC(C)Oc1ccc(C(=O)N/N=C/c2ccc(-c3ccc(S(=O)(=O)Nc4ncccn4)cc3)o2)cc1,-1,1,67*,-34,-30
CCn1c(C)cc(/C=C2/SC(=S)NC2=O)c1C,-5,-3,6,-29,-9
CN(Cc1ccccc1)Cc1nc2c([nH]1)c(=O)[nH]c(=O)n2C,-4,-6,.,97*,-6
O=C(O)c1ccc(-n2cccc2/C=N\NC(=O)c2cc3cc(Br)ccc3o2)cc1,.,80*,92*,-36,-54
Cc1cc(NC(=O)CSc2ccc3ccccc3c2)no1,0,0,53*,30,-41
COc1cccc(C2=Nc3cccc4cccc(c34)N2)c1,-5,27,57*,10,-27
O=C(CSc1ccccc1)Nc1ccccc1C(=O)O,2,31,39,56*,-16
COc1cc(NC(=O)c2cc3ccccc3cc2O)c(OC)cc1Cl,.,-12,61*,-32,-9
Cc1ccccc1C(=O)Nc1ccc2c(C#N)c3nc4ccccc4nc3n2c1,4,89*[fluorescence artefact?],70*,84*,34*
CCOc1ccc(-c2nc(-c3cccnc3)no2)cc1,-1,2,-10,-9,2
Cc1cc(OCC(=O)O)c2cccc(C)c2n1,0,77*,17,31,2
CCOC(=O)C(NC(C)=O)(Nc1ccc(S(=O)(=O)Nc2cc(C)on2)cc1)C(F)(F)F (centres undefined),-1,7,23,4,-14
O=C(O)c1cc2nccc(-c3ccc(F)cc3)n2n1,4,33,21,-25,7
N=C1S/C(=C\c2ccco2)C(=O)N1c1ccc2c(c1)OCO2,4,29,84*,39,-12
c1ccc2nc3ccccc3nc2c1,0,22,38,86*,-17
CCC(C)NC(=O)CSc1nnc(-c2ccc(Cl)cc2)n1N (centres undefined),-2,-3,6,-21,53*
CCC1=NN2C(=N)/C(=C/c3cc(C)n(Cc4ccccc4)c3C)C(=O)N=C2S1,.,-5,27,-101,-28
O=C(OCc1cc(=O)n2c(n1)sc1ccccc12)c1ccc(O)cc1,0,41,27,30,-80
SMILES,Bim-Mcl-1,14-3-3 Bad inh,Mcl1-Noxa inh,Mcl1 Bid PPI,NCF1 inh
COc1ccccc1C(=O)N1CCC(N2CCN(c3ccccc3)CC2)CC1,.,48,-68,56*,2
CCCCNC(=O)Nc1nnc(-c2ccccc2)o1,2,1,10,59*,-2
Clc1ccccc1-c1ccc(CN2CCN(c3ccccc3)CC2)o1,-3,73*,35,-6,9
Nc1ccc(NC(=O)c2ccc(C(=O)Nc3ccc(N)cc3)cc2)cc1,.,30,23,62*,-6
N#Cc1c(-n2cccc2/C=N/O)sc2c1CCCC2,-2,-3,9,-43,-6
Cc1cc(C)c2nc(NNC(=O)c3cc(=O)c4ccccc4o3)sc2c1,2,-19,65*,-44,-21
CCCCOC(=O)Nc1ccc(N(C)C)cc1,1,-11,75*,-48,-3
CCOC(=O)Nc1nn(-c2ccc(C)cc2)c(=O)c(C#N)c1C,0,-9,1,-9,-10
CCn1c(-c2nn(-c3ccccc3)ccc2=O)n[nH]c1=S,-3,-4,27,-35,7
Cc1c(NC(=O)c2cccs2)cccc1[N+](=O)[O-],-2,-6,9,4,2
CC1(C(=O)NNC(=O)C2CCCCC2)CC1(Cl)Cl (centres undefined),.,3,-14,99*,-14
COc1ccc(NS(=O)(=O)c2ccc(NC(=S)NC(=O)/C=C/c3ccccc3)cc2)nn1,-10,-1,58*,-33,-24
COc1cccc2c(SCC(=O)N/N=C/c3ccccc3)cc(C)nc12,16,1,13,1,-31
CCOc1ccccc1C(=O)N1CCN(c2ccc(C(F)(F)F)cn2)CC1,0,4,-12,-8,-4
CCCCN1C(=O)N(C)C2C1N(C)C(=O)N2CCCC (centres undefined),.,12,63*,2,0
Cc1cc(C)nc(N/N=C/C2=C(N3CCOCC3)C(=C\c3ccc(Cl)cc3)/CC2)n1,-5,3,36,-117,-12
O=C1CC(NNC(=O)c2cccc(F)c2)C(=O)N1 (centres undefined),.,3,3,-4,-6
O=C(Nc1nccs1)c1ccc(COc2ccc(Cl)cc2)o1,5,11,7,-1,-15
Cc1cc2nc(-c3cccnc3SCC(=O)NCc3ccco3)[nH]c2cc1C,0,-8,73*,-33,-22
CCN1C(=O)C(O)(C2COC(C)(C)CC2=O)c2ccccc21 (centres undefined),0,-11,9,-23,-18
O=c1[nH]c(CSc2ncccn2)nc2c1cnn2-c1ccccc1,-7,-9,58*,-19,-6
CCOC(=O)c1ccc(NC(=O)CSCc2ccco2)cc1,-6,2,27,-8,-30
O=C(NNS(=O)(=O)c1ccc(F)cc1)C1CC(c2cccnc2)=NO1 (centres undefined),-3,-3,4,-10,9

# Assay outcomes as filed in PubChem.
